Data published in PubChem BioAssay (NCATS).
Records with an inconclusive call do not appear. Entries that show only a call come without a potency. Active and inactive are the calls of the source. Calls come from the whole dose curve; as a rule, active = well fitted inhibition curve with a large enough effect; inconclusive = small, poorly fitted or top-dose-only effect; inactive = no such curve, though single readings can be large or run the other way. *1 amine or outer side, *2 acyl side, *3 side chain or, on linkers, in order; H or OH if unused. Where a SMILES comes first, the peptide text is derived from it. Bridges are numbered along the chain shown (N, C = ends). [ ]: non-standard residue; d: D form. The star is where a group is joined. pTerphenylCO(4''-OnC5H11) = CCCCCOc1ccc(-c2ccc(-c3ccc(C(=O)*)cc3)cc2)cc1; Orn(4R-OH,5R-OH) = O=C([C@H](C[C@@H](O)[C@@H](O)N[*:3])N[*:1])[*:2]; hTyr(3S-OH,4S-OH) = N[C@H](C(=O)O)[C@H](O)[C@@H](O)c1ccc(O)cc1; Pro(3S-OH,4S-Me) = C[C@H]1CN[C@H](C(=O)O)[C@H]1O; Hyp = O=C(O)[C@@H]1C[C@@H](O)CN1

test system: Zika virus NS2B-NS3 protease (linked construct); assay: Primary screen NINDS Rhodamine qHTS for Zika virus inhibitors (AID 1347160); settings: purified NS2B-NS3 protease, Rhodamine110 substrate fluorescence; series mostly up to 57.1 µM; note: nearly all actives have a fitted effect of over 55% in size
Method in brief: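 Aprotinin served as in-plate control. Conditions: 25 nM linked NS2B-NS3, pH 8.0 Tris buffer, titrated compounds, 15 min preincubation and 15 min reaction with 1.5 microM Rhod110 substrate at room temperature.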
Potency is the fitted concentration of half-maximal effect.

SMILES	Potency
CCCCCOc1ccc(-c2ccc(-c3ccc(C(=O)N[C@H]4C[C@@H](O)[C@@H](O)NC(=O)[C@@H]5[C@@H](O)[C@@H](C)CN5C(=O)[C@H]([C@@H](C)O)NC(=O)[C@H]([C@H](O)[C@@H](O)c5ccc(O)cc5)NC(=O)[C@@H]5C[C@@H](O)CN5C(=O)[C@H]([C@@H](C)O)NC4=O)cc3)cc2)cc1 ({pTerphenylCO(4''-OnC5H11)}-[Orn(4R-OH,5R-OH)]T[Hyp][hTyr(3S-OH,4S-OH)]T[Pro(3S-OH,4S-Me)]; lactam 1-C)	inactive
Cc1ccnc(NC(=O)C(C)c2cccc(C(=O)c3ccccc3)c2)c1 (stereo not given)	inactive
COc1nc2ccc(Br)cc2cc1[C@@H](c1ccccc1)[C@@](O)(CCN(C)C)c1cccc2ccccc12	inactive
O=C(Nc1ccccc1)N1CCN(c2nc(-c3ccccc3)ns2)CC1	inactive
Fc1ccc2[nH]ccc2c1-c1nc(N2CCOCC2)c2sc(CN3CCN(CC4CC4)CC3)cc2n1	inactive
COc1ccc(NC(=O)c2ccc(C(=N)N(C)C)cc2)c(C(=O)Nc2ccc(Cl)cn2)c1	inactive
COC1CC(O[C@H]2CC[C@]3(C)C4CC[C@]5(C)C(C6=CC(=O)OC6)=CCC56OC46CC[C@@H]3C2)OC(C)C1O[C@@H]1O[C@H](CO[C@@H]2O[C@H](CO)[C@@H](O)[C@H](O)[C@H]2O)[C@@H](O)[C@H](O)[C@H]1O (stereo not given in full)	inactive
CC(C)(C)OC(=O)c1ncn2c1C(C)(C)Nc1ccccc1-2	inactive
CCOC(=O)C1=Cc2ccc(C(F)(F)C(F)(F)F)cc2N=C(N)C1	inactive
CC[C@H](C)/C=C(C)/C=C/C1=CC2=C(Cl)C(=O)[C@](C)(O)[C@H](OC(C)=O)[C@H]2CO1	11.2 µM (active)
COc1cc(C(=O)NCC2(N(C)C)CCCC2)cc(OC)c1OCc1ccccc1	inactive
CNCCN1CCC(c2cc(CN(C)C(=O)c3cccc(Oc4ccccc4)c3)ccn2)CC1	inactive
Cc1[nH]c2ccccc2c1CCNCc1ccc(/C=C/C(=O)NO)cc1	inactive
O=C(NC1CCN(CCCCC2(C(=O)NCC(F)(F)F)c3ccccc3-c3ccccc32)CC1)c1ccccc1-c1ccc(C(F)(F)F)cc1	inactive
OC1C=C2C3CN(Cc4cc5c(cc43)OCO5)C2CC1O (stereo not given)	inactive
CCN(CC)CCCCCCNc1cc(OC)cc2c(C)ccnc12	inactive
COc1cc(/C=C2\CCCN([C@@H](C)c3ccc(F)cc3)C2=O)ccc1-n1cnc(C)c1	inactive
O=C(Nc1cccnc1)c1cc(-c2ccnc(F)c2)ccc1OCc1ccccc1	inactive
CC(=O)OC/C(=C/C(=O)O)CC[C@@H]1C(C=O)=CC[C@@H]2C(C)(C)CCC[C@@]12C	inactive
O=C(Nc1ccc(Cl)cc1)C1CCCN(C(=O)c2cccc(-c3ccco3)c2)C1 (stereo not given)	inactive

SMILES	Potency
CC(=O)CC(=O)Nc1ccc(Cl)c(C(F)(F)F)c1	inactive
Cc1[nH]c(/C=C2\C(=O)Nc3ccc(F)cc32)c(C)c1C(=O)NCCN1CCCC1	inactive
Cc1cc2c(N3CCCC3)nc(N3CCCC3)nc2n1C	inactive
Cc1nc2ccc(CN(C)c3ccc(C(=O)NC(CCC(=O)O)C(=O)O)s3)cc2c(=O)[nH]1 (stereo not given)	inactive
COc1ccccc1S(=O)(=O)Nc1ccc2c(c1)CN(C)C(=O)N2	inactive
CC(C)(C[C@@](O)(Cc1cc2ccncc2[nH]1)C(F)(F)F)c1cc(F)ccc1O	inactive
CCCCNc1ncc2c(-c3ccc(S(=O)(=O)N4CCOCC4)cc3)nn(C3CCC(O)CC3)c2n1 (stereo not given)	inactive
Cn1cc(-c2cnn3c(N)c(Br)c(C4CCCNC4)nc23)cn1 (stereo not given)	inactive
CN(C)C(=O)NC1(c2ccccc2)CCN(CCC[C@]2(c3ccc(Cl)c(Cl)c3)CCCN(C(=O)c3ccccc3)C2)CC1	inactive
COC(=O)C1=CO[C@@H](O[C@@H]2O[C@H](CO)[C@@H](O)[C@H](O)[C@H]2O)[C@H]2[C@@H]1C=C[C@]21C=C([C@H](C)OC(=O)/C=C/c2ccc(O)cc2)C(=O)O1	inactive
COC(=O)CC(O)CC(O)/C=C/c1c(C)ccc2c1C(OC(C)=O)CC(C)C2 (stereo not given)	inactive
O=C(NC1(c2ccccc2)CC1)c1c(CN2CCC(N3CCCCC3)CC2)c(-c2cccc(C(F)(F)F)c2)nc2cc(Br)ccc12	inactive
C[C@@H]1CC[C@]2(C(=O)O)CC[C@]3(C)C(=CCC4[C@@]5(C)CC[C@H](O)[C@](C)(C(=O)O)C5CC[C@]43C)C2[C@]1(C)O (stereo not given in full)	inactive
COC(=O)c1ccc2c(c1)nc(NC(=O)c1ccccc1)n2CCCc1ccccc1	inactive
C/C1=C/CCC2=CC(OC2=O)C(C)(C)/C=C/C1=O (stereo not given)	inactive
CCn1c(=O)n([C@H]2CCCN(c3nccc(-c4cc5ccccc5o4)n3)C2)c2ccccc21	inactive
CCN1CCN(Cc2ccc(NC(=O)c3ccc(C)c(Oc4ncnc5[nH]c(C)cc45)c3)cc2C(F)(F)F)CC1	inactive
C=C1C(=O)OC2C3=C(C)C(=O)CC3C(C)CC(O)C12 (stereo not given)	inactive
Cc1cc(F)c(C(=O)Nc2cccc(-c3nncn3C(C)C)n2)cc1-n1cnc(C2CC2)c1	inactive
CCCc1cc(C)[nH]c(=O)c1CNC(=O)c1cc(-c2ccnc(N3CCN(C)CC3)c2)cc2c1cnn2C(C)C	inactive
